How the values were obtained:
Test in all cases: DAPPL (digital affinity profiling via proximity ligation, sequencing); 10 mM Tris-HCl pH 7.5, 50 mM NaCl, 1 mM DTT, 4% glycerol, room temperature, 30 min; GST-TFs on glutathione beads, 16-mer random dsDNA library, 0.1% formaldehyde crosslink after washing; high values mean tight binding
FEV = biological target: T1, FEV (Homo sapiens, UniProt Q99581 1-238); conditions: protein: recombinant; tags: N-terminal GST; dsDNA, one strand shown
T1 sequence: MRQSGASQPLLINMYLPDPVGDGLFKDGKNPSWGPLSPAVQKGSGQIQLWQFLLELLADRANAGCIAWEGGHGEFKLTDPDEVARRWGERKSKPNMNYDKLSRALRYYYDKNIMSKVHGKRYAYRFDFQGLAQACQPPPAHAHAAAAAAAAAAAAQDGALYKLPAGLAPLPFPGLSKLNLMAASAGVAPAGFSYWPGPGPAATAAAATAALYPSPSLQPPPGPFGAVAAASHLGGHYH
In short: (§1)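 The binding signal reported is, for every hexamer, its read frequency for a factor over its read frequency for the tag-only sample. Reads came from pools of yeast-expressed, GST-fused human transcription factors on glutathione beads, barcoded with DNA and mixed with that sample, which were incubated with 200 nmole of a random double-stranded 16-mer DNA library in Tris/NaCl/DTT/glycerol buffer at room temperature for 30 min. After washing, the pools were crosslinked with 0.1% formaldehyde, proximity-ligated with BsaI/T4 ligase for 1 h at 37 °C, PCR-amplified and sequenced on an Illumina NextSeq500.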

ETV5 = ETV5 (Homo sapiens, UniProt P41161 1-510); conditions: protein: recombinant; tags: N-terminal GST; dsDNA, one strand shown
Chain of ETV5 (P41161 whole entry): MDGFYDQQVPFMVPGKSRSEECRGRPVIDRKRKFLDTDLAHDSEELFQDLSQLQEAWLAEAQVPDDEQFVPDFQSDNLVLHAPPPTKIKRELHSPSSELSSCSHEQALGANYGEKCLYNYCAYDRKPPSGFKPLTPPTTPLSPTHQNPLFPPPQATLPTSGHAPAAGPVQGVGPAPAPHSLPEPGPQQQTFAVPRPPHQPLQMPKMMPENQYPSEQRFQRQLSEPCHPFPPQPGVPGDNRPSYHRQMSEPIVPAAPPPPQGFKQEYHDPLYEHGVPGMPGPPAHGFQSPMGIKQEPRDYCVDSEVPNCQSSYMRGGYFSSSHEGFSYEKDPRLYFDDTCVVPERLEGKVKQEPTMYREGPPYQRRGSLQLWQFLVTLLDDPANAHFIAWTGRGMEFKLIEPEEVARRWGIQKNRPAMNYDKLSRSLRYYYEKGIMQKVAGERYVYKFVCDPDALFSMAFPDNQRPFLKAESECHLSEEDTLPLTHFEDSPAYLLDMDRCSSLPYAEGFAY
In short: as §1

HSF1 = HSF1 (Homo sapiens, UniProt Q00613 1-529); conditions: protein: recombinant; tags: N-terminal GST; chain copies: 3; dsDNA, one strand shown
Chain of HSF1 (Q00613 whole entry): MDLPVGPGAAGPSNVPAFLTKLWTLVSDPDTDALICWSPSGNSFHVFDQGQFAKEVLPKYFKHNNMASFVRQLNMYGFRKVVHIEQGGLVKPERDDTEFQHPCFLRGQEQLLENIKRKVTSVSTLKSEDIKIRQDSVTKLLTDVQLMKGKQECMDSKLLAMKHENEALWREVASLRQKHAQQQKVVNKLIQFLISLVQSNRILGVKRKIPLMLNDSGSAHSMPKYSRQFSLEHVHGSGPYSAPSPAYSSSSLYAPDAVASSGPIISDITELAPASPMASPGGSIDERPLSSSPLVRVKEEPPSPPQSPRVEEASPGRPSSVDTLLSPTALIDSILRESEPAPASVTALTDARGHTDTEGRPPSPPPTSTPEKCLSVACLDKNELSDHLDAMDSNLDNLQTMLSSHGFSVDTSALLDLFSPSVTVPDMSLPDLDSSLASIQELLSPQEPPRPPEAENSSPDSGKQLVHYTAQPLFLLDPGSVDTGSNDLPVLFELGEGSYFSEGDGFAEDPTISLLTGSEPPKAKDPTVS
In short: as §1

SPIC = biological target: T2, SPIC (Homo sapiens, UniProt Q8N5J4 1-248); conditions: protein: recombinant; tags: N-terminal GST; dsDNA, one strand shown
T2 sequence: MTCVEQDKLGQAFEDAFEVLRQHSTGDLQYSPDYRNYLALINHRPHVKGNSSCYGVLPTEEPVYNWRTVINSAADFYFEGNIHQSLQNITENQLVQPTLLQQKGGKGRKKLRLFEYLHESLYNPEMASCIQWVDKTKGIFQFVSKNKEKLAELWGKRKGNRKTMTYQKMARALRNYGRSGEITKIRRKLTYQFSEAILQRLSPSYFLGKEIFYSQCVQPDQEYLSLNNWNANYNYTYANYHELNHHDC
In short: as §1

ELF4 = ELF4 (Homo sapiens, UniProt Q99607 1-663); conditions: protein: recombinant; tags: N-terminal GST; dsDNA, one strand shown
Chain of ELF4 (Q99607 whole entry): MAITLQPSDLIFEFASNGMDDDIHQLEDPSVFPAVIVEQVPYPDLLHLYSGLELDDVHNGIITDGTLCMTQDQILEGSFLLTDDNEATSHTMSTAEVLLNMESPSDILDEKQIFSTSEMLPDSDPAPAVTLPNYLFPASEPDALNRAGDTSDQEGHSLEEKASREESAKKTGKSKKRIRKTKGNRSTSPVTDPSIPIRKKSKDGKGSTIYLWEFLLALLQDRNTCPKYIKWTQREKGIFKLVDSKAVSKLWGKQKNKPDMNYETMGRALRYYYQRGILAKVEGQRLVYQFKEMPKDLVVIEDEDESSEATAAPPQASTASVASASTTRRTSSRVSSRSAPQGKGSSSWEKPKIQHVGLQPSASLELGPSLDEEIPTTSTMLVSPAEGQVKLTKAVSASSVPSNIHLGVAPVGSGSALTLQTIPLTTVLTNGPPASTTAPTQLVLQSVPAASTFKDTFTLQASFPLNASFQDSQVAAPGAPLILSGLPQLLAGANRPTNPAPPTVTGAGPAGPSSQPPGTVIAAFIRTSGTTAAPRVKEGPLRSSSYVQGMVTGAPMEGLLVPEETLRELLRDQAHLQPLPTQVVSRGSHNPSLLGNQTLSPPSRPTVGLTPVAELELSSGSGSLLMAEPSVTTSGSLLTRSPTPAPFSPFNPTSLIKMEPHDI
In short: as §1

ELK4 = biological target: T3, ELK4 (Homo sapiens, UniProt P28324-2 1-405); conditions: protein: recombinant; tags: N-terminal GST; dsDNA, one strand shown
T3 sequence: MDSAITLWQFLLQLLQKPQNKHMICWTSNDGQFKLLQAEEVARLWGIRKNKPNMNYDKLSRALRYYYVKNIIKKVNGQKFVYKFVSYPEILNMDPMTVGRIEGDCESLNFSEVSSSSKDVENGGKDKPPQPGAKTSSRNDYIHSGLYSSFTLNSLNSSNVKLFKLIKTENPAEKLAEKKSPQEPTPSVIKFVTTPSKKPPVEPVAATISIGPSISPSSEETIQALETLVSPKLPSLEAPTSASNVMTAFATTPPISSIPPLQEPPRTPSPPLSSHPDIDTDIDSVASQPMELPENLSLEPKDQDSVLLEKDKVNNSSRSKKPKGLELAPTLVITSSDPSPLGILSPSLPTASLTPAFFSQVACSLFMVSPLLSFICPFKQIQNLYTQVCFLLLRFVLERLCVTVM
In short: as §1

ETV2 = biological target: T4, ETV2 (Homo sapiens, UniProt O00321 1-342); conditions: protein: recombinant; tags: N-terminal GST; dsDNA, one strand shown
T4 sequence: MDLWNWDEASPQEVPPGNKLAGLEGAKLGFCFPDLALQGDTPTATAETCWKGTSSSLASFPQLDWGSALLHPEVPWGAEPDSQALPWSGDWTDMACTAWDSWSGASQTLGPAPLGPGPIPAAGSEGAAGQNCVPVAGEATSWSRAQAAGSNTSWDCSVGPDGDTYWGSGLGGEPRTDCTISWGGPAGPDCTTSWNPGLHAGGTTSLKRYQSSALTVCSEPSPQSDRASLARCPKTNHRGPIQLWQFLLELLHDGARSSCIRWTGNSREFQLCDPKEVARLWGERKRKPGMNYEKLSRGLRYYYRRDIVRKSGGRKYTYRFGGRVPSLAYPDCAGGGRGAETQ
In short: as §1

ELF3 = biological target: T5, ELF3 (Homo sapiens, UniProt P78545 1-371); conditions: protein: recombinant; tags: N-terminal GST; dsDNA, one strand shown
T5 sequence: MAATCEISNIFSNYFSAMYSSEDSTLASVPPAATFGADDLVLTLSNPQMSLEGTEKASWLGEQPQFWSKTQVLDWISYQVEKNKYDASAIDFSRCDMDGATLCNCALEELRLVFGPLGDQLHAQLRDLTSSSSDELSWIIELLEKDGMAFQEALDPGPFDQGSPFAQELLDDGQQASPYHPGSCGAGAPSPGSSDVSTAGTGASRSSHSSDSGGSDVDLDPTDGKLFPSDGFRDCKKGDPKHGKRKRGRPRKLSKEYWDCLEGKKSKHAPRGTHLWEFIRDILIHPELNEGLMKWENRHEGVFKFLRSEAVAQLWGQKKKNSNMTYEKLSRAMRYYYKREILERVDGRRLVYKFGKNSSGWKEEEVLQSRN
In short: as §1

ETV1 = ETV1 (Homo sapiens, UniProt P50549 1-477); conditions: protein: recombinant; tags: N-terminal GST; dsDNA, one strand shown
Chain of ETV1 (P50549 whole entry): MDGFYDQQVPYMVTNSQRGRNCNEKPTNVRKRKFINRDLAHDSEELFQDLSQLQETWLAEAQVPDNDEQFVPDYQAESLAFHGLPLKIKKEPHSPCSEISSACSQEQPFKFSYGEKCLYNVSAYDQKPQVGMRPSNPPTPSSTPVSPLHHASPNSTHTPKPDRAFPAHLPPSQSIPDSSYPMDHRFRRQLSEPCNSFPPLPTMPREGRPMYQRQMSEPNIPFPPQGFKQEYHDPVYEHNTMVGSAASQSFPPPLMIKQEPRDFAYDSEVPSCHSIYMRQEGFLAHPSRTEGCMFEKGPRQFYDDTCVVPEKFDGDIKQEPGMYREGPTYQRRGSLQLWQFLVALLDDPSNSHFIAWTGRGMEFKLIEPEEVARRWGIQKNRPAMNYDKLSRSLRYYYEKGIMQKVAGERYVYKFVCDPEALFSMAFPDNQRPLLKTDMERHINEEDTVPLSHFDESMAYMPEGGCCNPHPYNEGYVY
In short: as §1

ERF = biological target: T6, ERF (Homo sapiens, UniProt P50548 1-548); conditions: protein: recombinant; tags: N-terminal GST; dsDNA, one strand shown
T6 sequence: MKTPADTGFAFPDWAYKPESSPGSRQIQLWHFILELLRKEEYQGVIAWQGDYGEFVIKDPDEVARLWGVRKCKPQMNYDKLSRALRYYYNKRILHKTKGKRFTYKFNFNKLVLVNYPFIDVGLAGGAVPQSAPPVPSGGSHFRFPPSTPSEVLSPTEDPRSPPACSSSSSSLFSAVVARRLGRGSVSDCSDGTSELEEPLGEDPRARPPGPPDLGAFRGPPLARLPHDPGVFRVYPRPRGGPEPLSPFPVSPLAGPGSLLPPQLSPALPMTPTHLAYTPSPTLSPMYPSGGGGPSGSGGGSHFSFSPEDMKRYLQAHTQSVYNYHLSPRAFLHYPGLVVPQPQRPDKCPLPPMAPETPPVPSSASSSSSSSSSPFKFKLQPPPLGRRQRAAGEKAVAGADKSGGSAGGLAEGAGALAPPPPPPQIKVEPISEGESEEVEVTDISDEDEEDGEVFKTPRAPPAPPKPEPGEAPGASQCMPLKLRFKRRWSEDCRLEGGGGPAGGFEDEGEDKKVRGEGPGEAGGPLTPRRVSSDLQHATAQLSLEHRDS
In short: as §1

ETV3L = biological target: T7, ETV3L (Homo sapiens, UniProt Q6ZN32 1-361); conditions: protein: recombinant; tags: N-terminal GST; dsDNA, one strand shown
T7 sequence: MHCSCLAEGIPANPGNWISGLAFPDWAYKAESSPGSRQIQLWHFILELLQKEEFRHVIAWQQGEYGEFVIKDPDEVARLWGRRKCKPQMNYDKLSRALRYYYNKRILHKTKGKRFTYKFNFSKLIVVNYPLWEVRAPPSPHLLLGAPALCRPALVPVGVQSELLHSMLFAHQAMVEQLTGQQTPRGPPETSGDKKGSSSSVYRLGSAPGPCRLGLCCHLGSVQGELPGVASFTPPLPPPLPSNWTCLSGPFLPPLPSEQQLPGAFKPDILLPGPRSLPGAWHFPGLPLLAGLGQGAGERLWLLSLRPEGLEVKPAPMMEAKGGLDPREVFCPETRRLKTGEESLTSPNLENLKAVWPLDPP
In short: as §1

ETS2 = biological target: T8, ETS2 (Homo sapiens, UniProt P15036 1-469); conditions: protein: recombinant; tags: N-terminal GST; dsDNA, one strand shown
T8 sequence: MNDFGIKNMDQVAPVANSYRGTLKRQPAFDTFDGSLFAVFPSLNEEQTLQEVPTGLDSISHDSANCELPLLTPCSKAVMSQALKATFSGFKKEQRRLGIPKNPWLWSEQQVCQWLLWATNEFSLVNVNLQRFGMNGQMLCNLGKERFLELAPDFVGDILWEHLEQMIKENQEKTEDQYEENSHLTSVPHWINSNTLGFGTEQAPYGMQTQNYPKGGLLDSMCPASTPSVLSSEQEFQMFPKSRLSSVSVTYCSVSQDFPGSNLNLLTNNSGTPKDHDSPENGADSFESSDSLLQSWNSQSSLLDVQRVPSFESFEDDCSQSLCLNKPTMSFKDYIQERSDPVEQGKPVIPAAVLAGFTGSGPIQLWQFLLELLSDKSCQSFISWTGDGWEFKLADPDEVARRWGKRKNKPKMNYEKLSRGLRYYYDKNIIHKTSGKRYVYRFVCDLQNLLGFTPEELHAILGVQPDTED
In short: as §1

SPDEF = biological target: T9, SPDEF (Homo sapiens, UniProt O95238 1-335); conditions: protein: recombinant; tags: N-terminal GST; dsDNA, one strand shown
T9 sequence: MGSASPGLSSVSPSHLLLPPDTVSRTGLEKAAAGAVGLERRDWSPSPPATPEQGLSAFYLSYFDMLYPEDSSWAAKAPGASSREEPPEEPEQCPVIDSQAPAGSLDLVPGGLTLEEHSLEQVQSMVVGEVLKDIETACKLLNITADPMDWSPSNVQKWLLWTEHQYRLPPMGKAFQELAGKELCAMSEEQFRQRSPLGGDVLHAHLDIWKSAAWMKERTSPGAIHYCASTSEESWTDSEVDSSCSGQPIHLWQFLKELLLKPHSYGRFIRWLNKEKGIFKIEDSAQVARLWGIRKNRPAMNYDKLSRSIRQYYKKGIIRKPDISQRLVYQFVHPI
In short: as §1

ETV7 = biological target: T10, ETV7 (Homo sapiens, UniProt Q9Y603 1-341); conditions: protein: recombinant; tags: N-terminal GST; dsDNA, one strand shown
T10 sequence: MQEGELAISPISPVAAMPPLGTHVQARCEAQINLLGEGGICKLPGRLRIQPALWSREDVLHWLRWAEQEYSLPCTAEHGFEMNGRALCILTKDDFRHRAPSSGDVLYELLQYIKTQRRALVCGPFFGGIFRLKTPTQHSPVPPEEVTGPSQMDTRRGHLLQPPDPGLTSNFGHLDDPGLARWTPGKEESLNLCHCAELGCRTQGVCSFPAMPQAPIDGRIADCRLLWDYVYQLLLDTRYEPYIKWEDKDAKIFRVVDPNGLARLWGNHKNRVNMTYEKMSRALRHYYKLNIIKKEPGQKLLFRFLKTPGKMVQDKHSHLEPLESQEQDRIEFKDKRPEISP
In short: as §1

ELF5 = biological target: T11, ELF5 (Homo sapiens, UniProt Q9UKW6-2 1-255); conditions: protein: recombinant; tags: N-terminal GST; dsDNA, one strand shown
T11 sequence: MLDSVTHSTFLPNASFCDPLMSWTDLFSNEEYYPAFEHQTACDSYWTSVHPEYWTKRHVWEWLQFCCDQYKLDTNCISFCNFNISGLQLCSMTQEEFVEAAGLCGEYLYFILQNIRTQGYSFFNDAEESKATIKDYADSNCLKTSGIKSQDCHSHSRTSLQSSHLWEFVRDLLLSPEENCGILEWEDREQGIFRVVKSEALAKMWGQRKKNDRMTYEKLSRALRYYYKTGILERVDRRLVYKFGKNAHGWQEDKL
In short: as §1

ETV3 = biological target: T12, ETV3 (Homo sapiens, UniProt P41162-2 1-143); conditions: protein: recombinant; tags: N-terminal GST; dsDNA, one strand shown
T12 sequence: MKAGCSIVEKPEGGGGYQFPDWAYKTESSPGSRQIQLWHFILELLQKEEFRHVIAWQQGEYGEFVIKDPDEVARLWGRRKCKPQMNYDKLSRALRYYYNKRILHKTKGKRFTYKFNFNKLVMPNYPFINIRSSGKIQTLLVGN
In short: as §1

ETV6 = ETV6 (Homo sapiens, UniProt P41212 1-452); conditions: protein: recombinant; tags: N-terminal GST; dsDNA, one strand shown
Chain of ETV6 (P41212 whole entry): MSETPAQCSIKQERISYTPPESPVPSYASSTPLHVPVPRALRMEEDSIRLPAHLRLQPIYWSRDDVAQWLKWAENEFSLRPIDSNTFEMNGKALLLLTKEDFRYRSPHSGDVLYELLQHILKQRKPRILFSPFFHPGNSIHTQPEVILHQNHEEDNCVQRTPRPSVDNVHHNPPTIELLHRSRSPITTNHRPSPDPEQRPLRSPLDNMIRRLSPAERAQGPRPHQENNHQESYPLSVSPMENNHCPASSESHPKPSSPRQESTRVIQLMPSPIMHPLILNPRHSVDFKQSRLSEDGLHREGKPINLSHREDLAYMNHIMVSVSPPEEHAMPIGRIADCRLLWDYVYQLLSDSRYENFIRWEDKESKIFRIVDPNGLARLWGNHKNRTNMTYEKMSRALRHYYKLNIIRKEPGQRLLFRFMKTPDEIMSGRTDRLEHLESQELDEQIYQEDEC
In short: as §1

Sequence	binding signal (FEV)	binding signal (ETV5)	binding signal (HSF1)	binding signal (SPIC)	binding signal (ELF4)	binding signal (ELK4)	binding signal (ETV2)	binding signal (ELF3)	binding signal (ETV1)	binding signal (ERF)	binding signal (ETV3L)	binding signal (ETS2)	binding signal (SPDEF)	binding signal (ETV7)	binding signal (ELF5)	binding signal (ETV3)	binding signal (ETV6)
GAAACA	1.33 fold enrichment (6-mer frequency, TF over GST control)	1.46 fold enrichment (6-mer frequency, TF over GST control)	1.22 fold enrichment (6-mer frequency, TF over GST control)	1.38 fold enrichment (6-mer frequency, TF over GST control)	1.3 fold enrichment (6-mer frequency, TF over GST control)	1.22 fold enrichment (6-mer frequency, TF over GST control)	1.44 fold enrichment (6-mer frequency, TF over GST control)	1.52 fold enrichment (6-mer frequency, TF over GST control)	1.26 fold enrichment (6-mer frequency, TF over GST control)	1.34 fold enrichment (6-mer frequency, TF over GST control)	1.4 fold enrichment (6-mer frequency, TF over GST control)	1.34 fold enrichment (6-mer frequency, TF over GST control)	1.3 fold enrichment (6-mer frequency, TF over GST control)	1.35 fold enrichment (6-mer frequency, TF over GST control)	1.39 fold enrichment (6-mer frequency, TF over GST control)	1.37 fold enrichment (6-mer frequency, TF over GST control)	1.45 fold enrichment (6-mer frequency, TF over GST control)
CGTTCC	1.5 fold enrichment (6-mer frequency, TF over GST control)	1.47 fold enrichment (6-mer frequency, TF over GST control)	1.44 fold enrichment (6-mer frequency, TF over GST control)	1.51 fold enrichment (6-mer frequency, TF over GST control)	1.47 fold enrichment (6-mer frequency, TF over GST control)	1.31 fold enrichment (6-mer frequency, TF over GST control)	1.33 fold enrichment (6-mer frequency, TF over GST control)	1.27 fold enrichment (6-mer frequency, TF over GST control)	1.47 fold enrichment (6-mer frequency, TF over GST control)	1.4 fold enrichment (6-mer frequency, TF over GST control)	1.43 fold enrichment (6-mer frequency, TF over GST control)	1.48 fold enrichment (6-mer frequency, TF over GST control)	1.5 fold enrichment (6-mer frequency, TF over GST control)	1.3 fold enrichment (6-mer frequency, TF over GST control)	1.65 fold enrichment (6-mer frequency, TF over GST control)	1.41 fold enrichment (6-mer frequency, TF over GST control)	1.42 fold enrichment (6-mer frequency, TF over GST control)

— paper PMC7862700, “An all-to-all approach to the identification of sequence-specific readers for epigenetic DNA modifications on cytosine”
